Source: PubChem (Johns Hopkins Ion Channel Center)
Sampled rows, rich in hits. Any-hit rate of the full collection: about 1.6%.
KCNQ2 block – rat KCNQ2 potassium channel inhibitors, primary screen, cell-based, CHO-K1, FluxOR thallium flux, B-score; B-score at 10 µM; 20 min; active compounds read low; AID 2156, 2009; 310,000 compounds, 1.1% hits;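 active = fluorescence ratio B-score at most minus 3 library SDs, with starting brightness B-score within 2 library SDs, cut at about -5.5 in these data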
KCNQ2 enhance – potentiators of rat KCNQ2 potassium channel; Potassium voltage-gated channel subfamily KQT member 2 (Rattus norvegicus), O88943; CHO-K1 KCNQ2, FluxOR thallium flux fluorescence; active compounds read high; B-score at 10 µM; 310,000 compounds, 0.54% hits; AID 2239, 2010;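 active = fluorescence ratio B-score at least 3 SD of library B-scores, with initial fluorescence B-score within 3 of them, cut at about 5.3 in these data; same plate scores as AID 2156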;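 also: B-score of peak minus minimum over baseline fluorescence ratio after K+ and Tl+ stimulus; positive B-score means potentiation of KCNQ2 with more thallium influx and brighter signal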
Kir21 confirm – mouse Kir2.1 channel blockers, retest, confirmation, cell-based, FluxOR thallium flux, duplicate | shares compounds with KCNQ2 enhance | 2,300 compounds, 41% hits | Tl flux remaining, % of negative control (active compounds read low), % at 10 µM | Kir2.1-expressing cells, FluxOR thallium flux fluorescence; active compounds read low | AID 2032, 2009;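 active = Primary-screen hit whose thallium flux fell at least 3 control SD below untreated wells in both duplicates, with normal baseline fluorescence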;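 also: 0% = blank wells without stimulus and 100% = stimulated no-compound controls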
HEK293 Tl flux – alters thallium flux in parental HEK293 cells, Kir2.1 counter-screen; FluxOR thallium flux fluorescence; 0% = unstimulated blank wells; 2,300 compounds, 19% hits; shares compounds with KCNQ2 enhance; FluxOR signal as % of negative control (100 = no effect), % at 10 µM;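 active = dye signal at least 3 control SD above or below untreated wells in both duplicates, raw fluorescence within 3, either direction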;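 also: percent is based on the flux ratio of peak minus minimum fluorescence over baseline F0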
CHO-K1 ctr – nonspecific thallium flux increase in parental CHO-K1, confirmation, counter-screen for KCNQ2 potentiator project, cell-based, FluxOR thallium flux, duplicate; shares compounds with KCNQ2 enhance; parental CHO-K1 cells, FluxOR thallium flux fluorescence; zero = vehicle mean+3SD, 100% = vehicle-minus-blank window; activity increase over 3SD of controls, % at 10 µM; 1,200 compounds, 43% hits;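 active = signal rise of at least 3 SD above the untreated control mean, in both duplicate wells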;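 also: counter screen of KCNQ2 potentiator hits so any rise reflects channel-independent effects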
KCNQ1 sel pot – human KCNQ1 channel potentiation off-target, confirmation, selectivity assay for KCNQ2 potentiator project, cell-based, CHO, FluxOR thallium flux. shares compounds with KCNQ2 enhance. 1,200 compounds, 28% hits. activation over 3SD threshold, % at 10 µM. CHO KCNQ1 stable, FluxOR thallium flux fluorescence; beyond 3SD, as % of vehicle-control signal;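 active = fluorescence ratio rise of at least 3 SD of vehicle wells above their mean, in both replicate wells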;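 also: 0% = vehicle mean plus 3 SD and 100% = vehicle minus unstimulated blank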
Target sequence (P51787 whole entry, looked up): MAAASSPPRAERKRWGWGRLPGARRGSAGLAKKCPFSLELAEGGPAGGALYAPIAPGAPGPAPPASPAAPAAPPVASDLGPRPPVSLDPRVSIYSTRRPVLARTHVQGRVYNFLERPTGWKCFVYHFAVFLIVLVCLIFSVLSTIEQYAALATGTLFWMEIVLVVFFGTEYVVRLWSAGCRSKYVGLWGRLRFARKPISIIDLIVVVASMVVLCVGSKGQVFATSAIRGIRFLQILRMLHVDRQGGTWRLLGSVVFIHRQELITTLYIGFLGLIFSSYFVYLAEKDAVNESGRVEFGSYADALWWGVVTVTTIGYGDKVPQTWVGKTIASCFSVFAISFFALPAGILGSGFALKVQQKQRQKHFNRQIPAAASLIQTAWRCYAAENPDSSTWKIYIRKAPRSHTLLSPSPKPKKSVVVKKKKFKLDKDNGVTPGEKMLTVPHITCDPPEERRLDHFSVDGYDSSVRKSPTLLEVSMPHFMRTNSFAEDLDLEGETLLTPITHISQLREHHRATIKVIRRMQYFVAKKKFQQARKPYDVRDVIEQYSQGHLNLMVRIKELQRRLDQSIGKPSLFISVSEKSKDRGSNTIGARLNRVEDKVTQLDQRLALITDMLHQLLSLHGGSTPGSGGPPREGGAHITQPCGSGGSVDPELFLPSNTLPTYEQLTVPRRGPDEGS
KCNQ2 pot conf – rat KCNQ2 channel potentiators, confirmation, cell-based, CHO, FluxOR thallium flux, duplicate | 1,200 compounds, 68% hits | AID 2287, 2010 | shares compounds with KCNQ2 enhance | potentiation, less the hit threshold, % at 10 µM | CHO-KCNQ2 cells, FluxOR thallium flux fluorescence;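 active = fluorescence ratio rising 3 SD or more over the vehicle control mean in both replicates, plus primary screen hit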;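 also: peak minus minimum thallium fluorescence divided by baseline after K/Tl stimulus; 0% = vehicle mean plus 3 SD and 100% = vehicle minus unstimulated blank difference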
Kir21 spec – mouse Kir2.1 channel activation off-target, confirmation, selectivity assay for KCNQ2 potentiator project, cell-based, HEK293, FluxOR thallium flux. shares compounds with KCNQ2 enhance. HEK293 Kir2.1, FluxOR thallium flux fluorescence. activity over 3SD threshold, % at 10 µM. 1,200 compounds, 2% hits;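 active = fluorescence ratio rise of at least 3 SD above the vehicle-control mean, seen in both replicates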;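 also: 0% = vehicle mean plus 3 SD and 100% = vehicle minus no-stimulus blank window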
KCNQ2 W236L pot – potentiators of retigabine-insensitive KCNQ2 W236L, mechanism study for KCNQ2 potentiator project, cell-based, rat KCNQ2 W236L, CHO, automated patch clamp | shares compounds with KCNQ2 enhance | automated patch clamp current | current increase over 3SD of negative controls (%), active compounds read high, % at 25 µM | 940 compounds, 10% hits;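 active = current increase at least 3 SD of the untreated controls above them in both duplicate recordings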
The depositor's hits bear a star; i = inactive; x = no result given.

SMILES	KCNQ2 block	KCNQ2 enhance	others
CCCOC(=O)/C(=C\C=C\c1ccccc1)NC(=O)c1ccccc1	i	x
CC(OC(=O)/C=C/c1ccc2ccccc2n1)C(=O)Nc1ccc(S(N)(=O)=O)cc1 (configuration not stated)	i	0.33
O=C(Cn1ncc2c3ccccc3n(Cc3ccccc3F)c2c1=O)NCC1CCCO1 (configuration not stated)	i	6*	Kir21 confirm=i;HEK293 Tl flux=i;CHO-K1 ctr=22*;KCNQ1 sel pot=-17;KCNQ2 pot conf=-4;Kir21 spec=-29;KCNQ2 W236L pot=i
CCOC(=O)C1CCN(Cc2cccc(OCc3ccccc3)c2)CC1	i	x	Kir21 confirm=20%*;HEK293 Tl flux=i
COc1ccc(C(C)NCCC(c2ccc(OC(C)C)cc2)c2ccccc2OC)cc1 (configuration not stated)	-6.6*	-6.6	Kir21 confirm=56%*;HEK293 Tl flux=i
COc1ccc(Cl)cc1NS(=O)(=O)c1cccc(C(=O)NCCCN2CCCC2=O)c1	i	0.44
Cc1ccc(S(=O)(=O)Nc2c(Cl)c(Cl)c(O)c3ccccc23)cc1	i	6.4*	Kir21 confirm=i;HEK293 Tl flux=i;CHO-K1 ctr=-9;KCNQ1 sel pot=68*;KCNQ2 pot conf=-11;Kir21 spec=-45;KCNQ2 W236L pot=i
CC(=O)SCC(=O)N=c1sc2cc(F)ccc2n1C	i	5.9*	Kir21 confirm=i;HEK293 Tl flux=i;CHO-K1 ctr=-16;KCNQ1 sel pot=-5;KCNQ2 pot conf=5.6*;Kir21 spec=-35;KCNQ2 W236L pot=i
CCN(CC)CCn1c2c(c(SCC(=O)NCc3ccccc3)nc1=O)CCC2	i	x
CC(C)(C)n1nnnc1C(c1cccc(C#N)c1)N1CCC(Cc2ccccc2)CC1 (configuration not stated)	i	0.94
CCCc1nc2oc3c(NCCN(C)C)ncnc3c2c2c1CCCC2	i	5.4*	Kir21 confirm=i;HEK293 Tl flux=i;CHO-K1 ctr=-16;KCNQ1 sel pot=-4;KCNQ2 pot conf=51*;Kir21 spec=-57;KCNQ2 W236L pot=i
CC(C)CC1NC(=O)N(CC(=O)Nc2ccccc2-c2ccccc2)C1=O (configuration not stated)	i	x
CC(C)(C)n1nc2c(c1NC(=O)Cc1ccc(F)cc1)CSC2	i	14*	Kir21 confirm=i;HEK293 Tl flux=i;CHO-K1 ctr=1.6*;KCNQ1 sel pot=-16;KCNQ2 pot conf=84*;Kir21 spec=-45;KCNQ2 W236L pot=i
CCOc1cc(C(c2c(C)[nH][nH]c2=O)c2c(C)[nH][nH]c2=O)ccc1OCc1ccc([N+](=O)[O-])cc1	i	x	Kir21 confirm=i;HEK293 Tl flux=i
O=C(CN1CCOCC1)Nc1nc2ccc(F)cc2s1	i	x
COc1ccccc1NC(=O)C(CC(C)C)NC(=O)C1CCCCC1 (configuration not stated)	i	x
Cc1ccc(C(=O)N2CCN(c3ccc(F)cc3)CC2)cc1S(=O)(=O)N1CCCCC1	i	x
CC(C)[C@H](NC(=O)OC(C)(C)C)c1nnc(SCC(=O)Nc2ccc(Br)cc2)o1	i	x
COC(CNS(=O)(=O)c1ccc(S(=O)(=O)NC2CC2)cc1)OC	i	0.06
CCCCOc1ccc(CCC(=O)N/N=C/c2ccco2)cc1	i	9.1*	Kir21 confirm=i;HEK293 Tl flux=i;CHO-K1 ctr=47*;KCNQ1 sel pot=65*;KCNQ2 pot conf=33*;Kir21 spec=-38;KCNQ2 W236L pot=i
Cc1ccc(-c2nn(-c3ccccc3)cc2CO)cc1	i	x
Cc1cc(C)c2nc(SC(C)C#N)cc(C)c2c1 (configuration not stated)	i	5.6*	Kir21 confirm=i;HEK293 Tl flux=68%*;CHO-K1 ctr=75*;KCNQ1 sel pot=-9;KCNQ2 pot conf=-12;Kir21 spec=-44;KCNQ2 W236L pot=i
O=C(CNC(=S)N(Cc1ccccc1)Cc1cccnc1)NC1CCCC1	i	x
CC(=O)N1N=C(c2ccccc2)CC1c1ccc(F)cc1 (configuration not stated)	i	x
CN(C(=S)Nc1ccc(F)cc1)C(c1ccccc1)c1ccccc1	i	x
SMILES	KCNQ2 block	KCNQ2 enhance	others
Cc1ccc(S(=O)(=O)Nc2nc3ccccc3nc2Nc2cccc(S(=O)(=O)N3CCCC3)c2)cc1	i	x
NS(=O)(=O)c1ccc(CNC(=O)NC23CC4CC(CC(C4)C2)C3)cc1	i	0.67
Cc1cc(C)cc(OCC(=O)Nc2cnn(CCCC(=O)O)c2)c1	i	1.7
C=CCSC1=N/C(=C\c2ccc3c(c2)OCO3)C(=O)S1	i	0.47
CCc1cc(C(=O)O)c(NC(=O)C(c2ccccc2)c2ccccc2)s1	i	1.3
Cc1cccc(N2CCN(C(=O)CNC(=O)c3cccc([N+](=O)[O-])c3)CC2)c1C	i	x	Kir21 confirm=i;HEK293 Tl flux=i
CN(C)C(=O)c1cc(Cl)ccc1Sc1cc(Cl)ccc1Cl	i	x
O=C(Nc1ncc2c(n1)-c1ccccc1CC2)c1ccccc1	i	8.5*	Kir21 confirm=i;HEK293 Tl flux=73%*;CHO-K1 ctr=-6;KCNQ1 sel pot=73*;KCNQ2 pot conf=17*;Kir21 spec=-50;KCNQ2 W236L pot=i
CSc1ccc(CN(C)CC(=O)NCc2ccccc2)cc1	i	x
CCCCN1C(=O)C(=Nc2cccc3cnccc23)c2ccccc21	i	x	Kir21 confirm=36%*;HEK293 Tl flux=i
COc1ccc(C(=O)N2CCn3c2nc2ccccc23)cc1	i	x
Cc1ccc(S(=O)(=O)O/N=C2\CCCc3ccccc32)cc1	i	1.5
O=C(NCc1ccc2c(c1)OCO2)c1nc(S(=O)(=O)Cc2ccccc2)ncc1Cl	i	x
COc1ccc(-c2cc(C(=O)NCC3CCCO3)c3ccccc3n2)cc1 (configuration not stated)	i	0.02
O=c1[nH]c2cc3c(cc2cc1C(c1nnnn1C1CCCC1)N1CCSCC1)OCCO3 (configuration not stated)	i	0.87
CCCc1nnc(NC(=O)c2nc(S(=O)(=O)Cc3cccc(C)c3)ncc2Cl)s1	i	15*	CHO-K1 ctr=-11;KCNQ1 sel pot=-46;KCNQ2 pot conf=99*;Kir21 spec=-72;KCNQ2 W236L pot=34%*
